Measurements: PubChem BioAssay
For some of these results: Potency and affinity values are given separately. The source made the active and inactive calls.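 Rule for the calls, unless noted: active = at least 20% inhibition of 6-phosphogluconate dehydrogenase activity; inactive = the rest.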 Peptide text beside a SMILES is read from it. * marks the point of attachment. For = O=C*

Experiments:
[1] = molecular target: 6-phosphogluconate dehydrogenase, decarboxylating (Homo sapiens) (UniProt P52209); assay: 6PGD enzyme inhibitors, primary screen, biochemical, human, recombinant enzyme, NADPH absorbance (AID 1159550); settings: recombinant 6PGD, NADPH absorbance 341 nm; at 10 µM; stronger effect = higher value
[2] = molecular target: Mitogen-activated protein kinase 7 (Homo sapiens) (UniProt Q13164); assay: ERK5 transactivation activators in reporter cells, primary screen, cell-based, HTS (AID 1508626;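 active = luciferase signal above three times the same-plate solvent-only control wells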;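 note: luciferase driven by Gal4-ERK5 fusion binding five Gal4 sites before minimal TATA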); settings: HeLa Gal4-ERK5 transactivation, 18 h, at 5 µM, stronger effect = higher value
[3] = liver-stage malaria parasite growth inhibition, primary screen, cell-based, HepG2, luciferase luminescence, HepG2 viability (AID 624349; in the data active = parasite load remaining mostly below about 12%, no sharp cut-off; inactive = mostly above about 10%;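 note: 100% = mean of DMSO negative control wells on the same plate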); settings: P. berghei liver stage in HepG2, luciferase luminescence, concentration not given here; parasite load remaining: stronger effect = lower value; viability: measured here: HepG2 viability without parasites
[4] = Cy5 fluorescence interference with SSB-bound oligo, artefact control for HCV NS3 helicase inhibitor project, biochemical, NIH Clinical Collection, E. coli SSB (AID 743268; call rule not given here)
[5] = test system: Hepatitis C virus NS3 helicase; assay: HCV NS3 helicase inhibitors, primary screen, biochemical, fluorescence polarization, NIH Clinical Collection (AID 743270; call rule not given here); settings: NS3 helicase binding to Cy5-dT15 DNA, stronger effect = higher value, concentration not given here
[6] = molecular target: Single-stranded DNA-binding protein (Escherichia coli (strain K12)) (UniProt P0AGE0); assay: E. coli SSB displacement from DNA, counter-screen for HCV NS3 helicase inhibitor project, biochemical, fluorescence polarization, NIH Clinical Collection (AID 743271; in the data active = inhibition above about 28%); settings: stronger effect = higher value, concentration not given here
[7] = fluorescence interference in NS3h assay format, artefact control for HCV NS3 helicase inhibitor project, biochemical, NIH Clinical Collection (AID 743272; call rule not given here;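 note: HCV NS3 helicase with a Cy5 labelled single stranded DNA probe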); settings: fluorescence interference counterscreen, stronger effect = lower value
[8] = polyglutamine-triggered caspase-3 activation inhibitors, cell-based (AID 1583); settings: polyglutamine-induced caspase-3 activation, cell assay; stronger effect = higher value;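 tested at 10 µM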
[9] = suppressors of polyQ aggregation in yeast, 75Q-TubU reporter (AID 1593); settings: Yeast 75Q polyglutamine aggregation reporter
[10] = rescue of polyQ-huntingtin neuronal dysfunction in worms, whole organism, C. elegans mechanosensory neurons, N-terminal huntingtin (AID 1599); settings: touch response, stronger effect = higher value
[11] = inhibitors of mitochondrial cytochrome c release, biochemical, purified mitochondria (AID 1603); settings: stronger effect = lower value;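 note: mouse liver mitochondria challenged with calcium chloride; signal normalized to the plate average as 100%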
[12] = inhibitors of polyQ protein aggregation (AID 1604); settings: polyglutamine-induced protein aggregation inhibition assay; stronger effect = higher value; tested at 2.5 µM
[13] = enhancers of glutamate uptake in motor neurons, MN-1 cell line (AID 1612); settings: MN-1 motor neuron cells, stronger effect = higher value;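 note: tested at 1 µM final; 0% = mean of DMSO vehicle wells on each plate; positive means more glutamate uptake than control and negative means less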
[14] = reducers of polyQ inclusions in PC12 cells, cell-based, NGF-treated PC12, GFPQ80 (AID 1614); settings: PC12 NGF-treated GFP-polyQ80 inclusion reduction;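 note: lower means fewer inclusions and 0 means no inclusions at all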
[15] = suppressors of polyglutamine aggregation in yeast, 75Q-TubH (AID 1616); settings: S. cerevisiae 75Q-TubH polyglutamine aggregation suppression; stronger effect = higher value

Sequence of 6-phosphogluconate dehydrogenase, decarboxylating (Homo sapiens) (P52209 whole entry, looked up, the tested form may be a part): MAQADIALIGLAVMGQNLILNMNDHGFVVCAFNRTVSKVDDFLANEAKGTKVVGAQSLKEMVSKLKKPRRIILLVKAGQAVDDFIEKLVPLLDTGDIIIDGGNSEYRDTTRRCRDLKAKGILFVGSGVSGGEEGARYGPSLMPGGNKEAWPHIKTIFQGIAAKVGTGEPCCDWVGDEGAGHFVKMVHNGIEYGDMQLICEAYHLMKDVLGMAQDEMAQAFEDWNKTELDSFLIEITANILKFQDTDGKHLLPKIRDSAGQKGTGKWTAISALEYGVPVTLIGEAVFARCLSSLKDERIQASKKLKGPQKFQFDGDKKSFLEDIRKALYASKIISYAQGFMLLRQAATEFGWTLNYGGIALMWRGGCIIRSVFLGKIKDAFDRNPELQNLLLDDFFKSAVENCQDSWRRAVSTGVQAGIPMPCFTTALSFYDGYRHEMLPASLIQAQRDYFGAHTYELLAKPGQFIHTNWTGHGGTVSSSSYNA
Sequence of Mitogen-activated protein kinase 7 (Homo sapiens) (Q13164 whole entry, looked up, the tested form may be a part): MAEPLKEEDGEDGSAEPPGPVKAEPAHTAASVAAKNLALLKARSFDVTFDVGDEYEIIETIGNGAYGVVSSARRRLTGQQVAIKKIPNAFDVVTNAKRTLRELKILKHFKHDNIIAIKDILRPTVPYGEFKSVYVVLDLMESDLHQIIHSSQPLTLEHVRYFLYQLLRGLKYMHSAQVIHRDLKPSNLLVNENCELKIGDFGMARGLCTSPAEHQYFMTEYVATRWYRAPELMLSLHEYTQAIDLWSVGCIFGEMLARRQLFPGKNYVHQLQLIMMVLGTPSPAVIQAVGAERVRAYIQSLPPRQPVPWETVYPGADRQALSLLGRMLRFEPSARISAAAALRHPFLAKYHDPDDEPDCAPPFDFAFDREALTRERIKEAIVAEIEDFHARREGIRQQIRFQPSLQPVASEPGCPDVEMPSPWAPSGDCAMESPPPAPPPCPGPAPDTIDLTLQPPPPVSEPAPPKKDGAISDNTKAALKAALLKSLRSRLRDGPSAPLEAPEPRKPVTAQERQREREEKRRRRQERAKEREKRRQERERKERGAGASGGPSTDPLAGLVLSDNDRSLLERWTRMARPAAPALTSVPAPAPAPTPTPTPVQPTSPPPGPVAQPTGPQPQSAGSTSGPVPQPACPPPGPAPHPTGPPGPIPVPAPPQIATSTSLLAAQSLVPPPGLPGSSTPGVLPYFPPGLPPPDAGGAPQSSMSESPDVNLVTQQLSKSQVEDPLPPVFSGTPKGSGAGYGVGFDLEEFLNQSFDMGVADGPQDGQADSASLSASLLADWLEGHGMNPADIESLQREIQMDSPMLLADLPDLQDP

Structure (SMILES): COC(=O)C[C@H]1C2(C)CC34OC5(C)O[C@@]6([C@H](OC)C(OC(=O)C(C)C)[C@]7(C)C(/C(=C(/OC)C(C)C)C(=O)O[C@H]7c7ccoc7)[C@@]6(O5)[C@H](OC)[C@@]3(OC)C2OC(C)=O)[C@]14C (some centres undefined)
- inhibition [1]: -3.86% (inactive)
- luciferase signal [2]: 20 AU (inactive)

Structure (SMILES): CC=C1[C@H]2C=C(C)C[C@]1(N)c1ccc(=O)[nH]c1C2
- parasite load remaining [3]: 62.9% (inactive)
- viability [3]: 72.6%
- fluorescence ratio [4]: 0.99 (inactive)
- inhibition [5]: -2.84% (inactive)
- inhibition [6]: -1.97% (inactive)
- fluorescence ratio [7]: 0.96 (inactive)
- inhibition [1]: -0.222% (inactive)
- luciferase signal [2]: 44 AU (inactive)

Structure (SMILES): CC(N)C(=O)NC(Cc1ccccc1)C(=O)O (centres undefined)
- inhibition [8]: 17.1%
- score [9]: 1.2
- rescue above control [10]: 1.23
- cytochrome c release ratio [11]: 1.13
- inhibition of aggregation [12]: 77.8%
- glutamate uptake change [13]: 2.41%
- inclusion score [14]: 2
- aggregation suppression score [15]: 1.4
- inhibition [1]: 16.4% (inactive)

Structure (SMILES): CSCCC(NC=O)C(=O)NC(C)C(=O)O (centres undefined)
- inhibition [8]: 3.66%
- score [9]: 1.03
- rescue above control [10]: 3.86
- cytochrome c release ratio [11]: 1.14
- inhibition of aggregation [12]: 81.6%
- glutamate uptake change [13]: 9.47%
- inclusion score [14]: 2
- aggregation suppression score [15]: 1.3
- inhibition [1]: 11.9% (inactive)

Structure (SMILES): O=C(O)c1cc(O)ccc1O
- inhibition [8]: -0.2%
- score [9]: 0.92
- rescue above control [10]: -5.86
- cytochrome c release ratio [11]: 0.99
- inhibition of aggregation [12]: 72.2%
- glutamate uptake change [13]: -11.6%
- inclusion score [14]: 2
- aggregation suppression score [15]: 0.337
- inhibition [1]: -15.2% (inactive)

Structure (SMILES): CC(C)CCC[C@@H](C)[C@H]1CC[C@H]2[C@@H]3C[C@@H](O)[C@@]4(O)C[C@@H](O)CC[C@]4(C)[C@H]3CC[C@]12C
- inhibition [1]: -2.71% (inactive)
- luciferase signal [2]: 88 AU (inactive)

Structure (SMILES): CSCCC(N)C(=O)NC(CC(C)C)C(=O)NC(Cc1ccccc1)C(=O)O (centres undefined)
- inhibition [8]: 18.9%
- score [9]: 1.68
- rescue above control [10]: 2.33
- cytochrome c release ratio [11]: 0.77
- inhibition of aggregation [12]: 67.8%
- glutamate uptake change [13]: 4.95%
- inclusion score [14]: 2
- aggregation suppression score [15]: 1.32
- inhibition [1]: 9.25% (inactive)

Structure (SMILES): COC(=O)C(C)c1ccc(C(=O)c2cccs2)cc1 (centres undefined)
- parasite load remaining [3]: 119% (inactive)
- viability [3]: 76.5%
- inhibition [1]: -13.2% (inactive)
- luciferase signal [2]: 44 AU (inactive)

Structure (SMILES): COC(=O)[C@H]1[C@H]2C[C@H]3c4[nH]c5cc(OC)ccc5c4CCN3C[C@H]2C[C@@H](OC(=O)c2cc(OC)c(OC)c(OC)c2)[C@@H]1OC
- inhibition [8]: -6.47%
- score [9]: 1.04
- rescue above control [10]: -3.75
- cytochrome c release ratio [11]: 1.13
- inhibition of aggregation [12]: 26.7%
- glutamate uptake change [13]: 8.81%
- inclusion score [14]: 2.5
- aggregation suppression score [15]: 0.976
- inhibition [1]: 0.174% (inactive)
- luciferase signal [2]: 92 AU (inactive)

Structure (SMILES): C[C@H](CCC(=O)O)[C@H]1CC[C@H]2[C@@H]3CC[C@@H]4C[C@H](O)CC[C@]4(C)[C@H]3C[C@H](O)[C@]12C
- inhibition [1]: -3.07% (inactive)
- luciferase signal [2]: 28 AU (inactive)

Structure (SMILES): NC(=O)c1ccc[n+]([C@@H]2O[C@H](COP(=O)([O-])OP(=O)(O)OC[C@H]3O[C@@H](n4cnc5c(N)ncnc54)[C@H](OP(=O)(O)O)[C@@H]3O)[C@@H](O)[C@H]2O)c1
- inhibition [8]: 19.9%
- score [9]: 1.08
- rescue above control [10]: 9.74
- cytochrome c release ratio [11]: 0.78
- inhibition of aggregation [12]: -21.6%
- glutamate uptake change [13]: 16.5%
- inclusion score [14]: 2
- aggregation suppression score [15]: 0.975
- parasite load remaining [3]: 169% (inactive)
- viability [3]: 83.2%
- inhibition [1]: 16.2% (inactive)
- luciferase signal [2]: 32 AU (inactive)

Structure (SMILES): CSCCC(NC=O)C(=O)NC(Cc1ccccc1)C(=O)O (stereo not drawn) (For-Met-Phe-OH; configuration not given here)
- inhibition [8]: 0.6%
- score [9]: 1.4
- rescue above control [10]: 4.29
- cytochrome c release ratio [11]: 1.19
- inhibition of aggregation [12]: 59.3%
- glutamate uptake change [13]: 0%
- inclusion score [14]: 2
- aggregation suppression score [15]: 0.985
- inhibition [1]: 6.92% (inactive)

Structure (SMILES): CC(=O)OC1CC2C(C)(C)C(=O)CCC2(C)C2CCC3(C)C(c4ccoc4)OC(=O)C4OC43C12C (centres undefined)
- inhibition [1]: 11.7% (inactive)
- luciferase signal [2]: 20 AU (inactive)

Structure (SMILES): C/C1=C\CCC(=O)C2CC(C)(C)C2CC1 (centres undefined)
- inhibition [1]: -1.45% (inactive)
- luciferase signal [2]: 60 AU (inactive)

Structure (SMILES): NCCCCC(N)C(=O)NC(Cc1ccc(O)cc1)C(=O)NC(CCCCN)C(=O)O (stereo not drawn) (H-Lys-Tyr-Lys-OH; configuration not given here)
- inhibition [8]: -30.8%
- score [9]: 3.85
- rescue above control [10]: 16.1
- cytochrome c release ratio [11]: 0.94
- inhibition of aggregation [12]: 37.2%
- glutamate uptake change [13]: -3.42%
- inclusion score [14]: 1
- aggregation suppression score [15]: 1.25
- inhibition [1]: 13.2% (inactive)

Structure (SMILES): CC(=O)N[C@@H](CCC(=O)O)C(=O)O
- inhibition [8]: 24.8%
- score [9]: 1.29
- rescue above control [10]: 9.63
- cytochrome c release ratio [11]: 1.22
- inhibition of aggregation [12]: 74.1%
- glutamate uptake change [13]: -6.23%
- inclusion score [14]: 2
- aggregation suppression score [15]: 1.35
- parasite load remaining [3]: 196% (inactive)
- viability [3]: 71.4%
- inhibition [1]: 13.8% (inactive)
